# From PubChem BioAssay (EPA / NIEHS)
# Results filed as inconclusive are left out. Active and inactive are the calls of the source. Rule for the calls, unless noted: active = hit-call score of the fitted dose curve at least 0.9, where 1 is the maximum; inactive = score below 0.9.
# Tests used:
# [1] = CCTE_Mundy_HCI_Cortical_Synap_Neur_Matur_NeuriteSpotCountPerNeuron: CCTE's Synaptogenesis and Neurite Maturation Assay in rat cortical cells for Neurite Spot Count per Neuron Count, Mundy Lab (AID 2284215)
# Summary of the method: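 Rat primary cortical cultures given AraC at DIV 5, dosed from DIV 7 to DIV 12 with media change. Fixed, stained for MAP2, synaptophysin and Hoechst; neurite-associated synaptophysin puncta per neuron quantified by high-content imaging versus DMSO.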
# [2] = CCTE_Mundy_HCI_Cortical_Synap_Neur_Matur_SynapseCount: CCTE's Synaptogenesis and Neurite Maturation Assay in rat cortical cells for Synapse Count, Mundy Lab (AID 2284218)
# Summary of the method: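 Rat primary cortical cells in 96-well plates received AraC at DIV 5 and were dosed with chemicals at DIV 7 with media change, through DIV 12 (288.33 h). Synapses per neuron counted by high-content imaging of MAP2/synaptophysin/Hoechst staining, versus DMSO baseline.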
# [3] = CCTE_Mundy_HCI_Cortical_Synap_Neur_Matur_NeuriteCount: CCTE's Synaptogenesis and Neurite Maturation Assay in rat cortical cells for Neurite Count, Mundy Lab (AID 2284222);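 note: exposure from day 7 to day 12 in vitro with readout at day 12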
# Summary of the method: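 Rat primary cortical cells; AraC added at DIV 5, chemicals dosed with media change at DIV 7 through DIV 12. MAP2/synaptophysin/Hoechst immunostaining, high-content imaging of neurite number; fitted relative to DMSO.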
# [4] = CCTE_Mundy_HCI_Cortical_Synap_Neur_Matur_CellBodySpotCount: CCTE's Synaptogenesis and Neurite Maturation Assay in rat cortical cells for Cell Body Spot Count, Mundy Lab (AID 2284223)
# Summary of the method: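 Primary rat cortical cultures, AraC added at DIV 5; dosed DIV 7 through DIV 12 […]. Fixed, stained for MAP2 and synaptophysin with Hoechst; cell body-associated synaptophysin puncta per neuron counted by high-content imaging, loss vs DMSO.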
# [5] = CCTE_Mundy_HCI_hNP1_Pro_ResponderAvgInten: CCTE's Proliferation Assay in human neuroprogenitor cells, Mundy Lab (AID 2284224; active = hit-call score of the fitted dose curve at least 0.9, where 1 is the maximum;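 note: human neural progenitor cells hNP1 derived from WA09 embryonic stem cells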)
# Summary of the method: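 Proliferation read as average intensity of BrdU-positive cells, imaged at 26.25 h post-dosing: chemical exposure started after 40–44 h culture, BrdU during final 4 h, paraformaldehyde fixation. Positive-direction fit relative to DMSO.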
# [6] = UKN2_HCS_IMR90_cell_viability: Viability Assessment in the University of Konstanz (UKN) Leist Lab Neural Crest Cell Migration Assay in human induced IMR90 Pluripotent Stem Cells (UKN2) (AID 2284233);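 note: viability of neural crest cells differentiated from IMR90 iPSC measured by calcein-AM fluorescence imaging; cells exposed to compound for 24 h after a 24 h migration phase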
# Summary of the method: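 Neural crest cells derived from IMR90 iPSC migrate into a stopper-free zone for 24 h in EGF/FGF medium, then are exposed to compound for 24 h. Viability assessed by calcein-AM and Hoechst staining with high-content imaging, fitted bidirectionally versus DMSO.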
# [7] = CCTE_Mundy_HCI_Cortical_NOG_NeuronCount: CCTE's Neurite Outgrowth Assay in rat cortical cells for Neuron Count, Mundy Lab (AID 2284236; active = hit-call score of the fitted dose curve at least 0.9, where 1 is the maximum;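 note: neurons counted by imaging betaIII-tubulin and Hoechst stained cortical cells; cells exposed to compound for about 48 hours before fixation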)
# Summary of the method: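 Read-out: neuron number by high-content imaging of betaIII-tubulin (Alexa Fluor-488) and Hoechst-labelled rat primary cortical cells.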
# [8] = CCTE_Mundy_HCI_Cortical_NOG_BPCount: CCTE's Neurite Outgrowth Assay in rat cortical cells for Branch Point Count, Mundy Lab (AID 2284237)
# Summary of the method: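 Measured 50.33 h after dosing, this morphology endpoint uses rat primary cortical cultures labelled for betaIII-tubulin. Branch points are quantified by high-content imaging, with DMSO as negative control and baseline.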
# [9] = CCTE_Mundy_HCI_hNP1_Casp3_7: CCTE's Caspase-Glo 3/7 Assay in human neuroprogenitor cells for Apoptosis, Mundy Lab (AID 2284240)
# Summary of the method: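 Luminescent caspase-3/7 readout, 26.5 h post-dose, in human neural progenitor cells from WA09 embryonic stem cells. Cells grew 40–44 h at 37 °C, 5% CO2 before chemical addition. Activity analysed as signal increase over DMSO baseline.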
# [10] = CCTE_Mundy_HCI_hNP1_CellTiter: CCTE's Cell Titer-Glo 2 Assay in human neuroprogenitor cells for Viability, Mundy Lab (AID 2284241; active = hit-call score of the fitted dose curve at least 0.9, where 1 is the maximum)
# Summary of the method: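 Viability read as luminescent ATP content (CellTiter-Glo, 30 min room temperature) twenty-four hours after dosing, relative to DMSO. Cells: WA09-derived hNP1 neuroprogenitors on poly-L-ornithine/laminin, plated 40 to 44 hours before chemical.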
# [11] = CCTE_Mundy_HCI_Cortical_Synap_Neur_Matur_NeuronCount: CCTE's Synaptogenesis and Neurite Maturation Assay in rat cortical cells for Neuron Count, Mundy Lab (AID 2284242; active = hit-call score of the fitted dose curve at least 0.9, where 1 is the maximum)
# Summary of the method: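 Rat primary cortical cells received AraC at DIV 5 to arrest glia, then were dosed with chemicals at DIV 7 through DIV 12. Fixed cells were stained for nuclei, MAP2 and synaptophysin, and neurons were counted by high-content imaging relative to DMSO.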
# [12] = IUF_NPC2c_oligodendrocyte_migration_120hr: Leibniz Research Institute for Environmental Medicine (IUF) 120-hour Neural Progenitor Cell Migration Assay for Oligodendrocyte Migration (NPC2c) (AID 2284297);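 note: O4-positive oligodendrocyte migration distance divided by radial glia migration distance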
# Summary of the method: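 Human fetal neural progenitor spheres (0.3 mm) are plated on poly-D-lysine/laminin in N2 differentiation medium and exposed for 120 h, with half-medium renewal at day 3. Oligodendrocyte (O4+) migration distance comes from ICC imaging, normalised to radial glia migration.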
# [13] = IUF_NPC2a_radial_glia_migration_120hr: Leibniz Research Institute for Environmental Medicine (IUF) 120-hour Neural Progenitor Cell Migration Assay for Radial Glia Migration (NPC2a) (AID 2284298)
# Summary of the method: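 Human fetal-cortex neural progenitor spheres (0.3 mm) plated on poly-D-lysine/laminin in N2 differentiation medium, exposed 120 h at 37C with half-medium renewal at day 3. Radial glia migration distance (um) measured from Hoechst-stained nuclei images; DMSO baseline.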
# [14] = IUF_NPC2a_radial_glia_migration_72hr: Leibniz Research Institute for Environmental Medicine (IUF) 72-hour Neural Progenitor Cell Migration Assay for Radial Glia Migration (NPC2a) (AID 2284299)
# Summary of the method: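 Human fetal cortex (GW 16-19) neural progenitor spheres, 0.3 mm, plated on poly-D-lysine/laminin in N2 differentiation medium with compound from day 0. Radial glia migration distance (um, sphere core edge to migration edge) measured manually in four directions on 72 h brightfield images; well mean used.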
# [15] = IUF_NPC2b_neuronal_migration_120hr: Leibniz Research Institute for Environmental Medicine (IUF) 120-hour Neural Progenitor Cell Migration Assay for Neuron Migration (NPC2b) (AID 2284300)
# Summary of the method: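 0.3 mm hNPC spheres on poly-D-lysine/laminin in N2 differentiation medium exposed 120 h, half-medium refresh day 3; 7 concentrations, DMSO max 0.1%. Neuron (TUBB3) distance from sphere core by ICC imaging, normalised to radial glia migration.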
# [16] = IUF_NPC3_neuronal_differentiation_120hr: Leibniz Research Institute for Environmental Medicine (IUF) 120-hour Neuronal Differentiation Assay (NPC3) (AID 2284301)
# Summary of the method: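 Human fetal (GW 16-19) neural progenitor spheres (0.3 mm) plated on poly-D-lysine/laminin in N2 differentiation medium, exposed 120 h at 37C with half-medium renewal day 3; 7 concentrations. TUBB3+ cells as % of Hoechst nuclei, CNN-identified; DMSO baseline.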
# [17] = IUF_NPC4_neurite_length_120hr: Leibniz Research Institute for Environmental Medicine (IUF) 120-hour Neuronal Morphology Assay for Neurite Length (NPC4) (AID 2284302)
# Summary of the method: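 Human fetal neural progenitor spheres (0.3 mm) plated on poly-D-lysine/laminin in N2 differentiation medium, exposed from day 0 for 120 h with half-medium refresh at day 3, 37C. Mean neurite length (um) of TUBB3-positive neurons from skeletonized immunostaining images; DMSO ≤0.1%.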
# [18] = IUF_NPC5_oligodendrocyte_differentiation_120hr: Leibniz Research Institute for Environmental Medicine (IUF) 120-hour Oligodendrocyte Differentiation Assay (NPC5) (AID 2284304; active = hit-call score of the fitted dose curve at least 0.9, where 1 is the maximum;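 note: primary human fetal neural progenitor spheres plated to migrate and differentiate; share of O4-positive cells among Hoechst nuclei found by CNN image analysis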)
# Summary of the method: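 Human fetal neural progenitor spheres (0.3 mm) plated on poly-D-lysine/laminin in N2 differentiation medium and exposed for 120 h at 7 concentrations, with half-medium renewal at day 3. O4-positive cells identified by CNN, expressed as percent of Hoechst nuclei.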
# [19] = IUF_NPC4_neurite_area_120hr: Leibniz Research Institute for Environmental Medicine (IUF) 120-hour Neuronal Morphology Assay for Neurite Area (NPC4) (AID 2284305; active = hit-call score of the fitted dose curve at least 0.9, where 1 is the maximum)
# Summary of the method: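 Human fetal neural progenitor spheres (0.3 mm) plated on poly-D-lysine/laminin in N2 differentiation medium, exposed 120 h (7 concentrations, DMSO ≤0.1%, half-medium refresh day 3). Fixed, TUBB3 immunostained; mean neurite area per neuron by Omnisphero skeletonization.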
# [20] = IUF_NPC2-5_cytotoxicity_72hr: Cytotoxicity Assessment at 72 hours in the Leibniz Research Institute for Environmental Medicine (IUF) Neural Progenitor Cell Migration and Differentiation Assay for Cytotoxicity (NPC2-5) (AID 2284306; active = hit-call score of the fitted dose curve at least 0.9, where 1 is the maximum;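 note: LDH release into supernatant measured by resorufin fluorescence marking membrane damage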)
# Summary of the method: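 Human fetal primary neural progenitor spheres (0.3 mm) plated on poly-D-lysine/laminin in N2 differentiation medium, exposed from day 0 at 37C. LDH-dependent resazurin-to-resorufin fluorescence in supernatant at 72 h; 7 concentrations, DMSO at most 0.1%.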
# [21] = IUF_NPC2-5_cytotoxicity_120hr: Cytotoxicity Assessment at 120 hours in the Leibniz Research Institute for Environmental Medicine (IUF) Neural Progenitor Cell Migration and Differentiation Assay (NPC2-5) (AID 2284307; active = hit-call score of the fitted dose curve at least 0.9, where 1 is the maximum)
# Summary of the method: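 Human fetal (GW 16-19) neural progenitor spheres (0.3 mm) plated on poly-D-lysine/laminin in N2 differentiation medium, exposed 120 h with half-medium renewal at day 3; 7 concentrations plus solvent control, DMSO ≤0.1%. LDH release in supernatant read by resorufin fluorescence.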
# [22] = IUF_NPC2-5_cell_number_120hr: Cell Number Assessment at 120 hours in the Leibniz Research Institute for Environmental Medicine (IUF) Neural Progenitor Cell Migration and Differentiation Assay (NPC2-5) (AID 2284308);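 note: count of Hoechst-stained nuclei in migration zone around plated human neural progenitor spheres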
# Summary of the method: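 Human fetal neural progenitor spheres (0.3 mm) plated on poly-D-lysine/laminin in N2 differentiation medium, exposed five days across 7 concentrations with half-medium refresh at day 3. Hoechst-positive nuclei counted in migration area at 120 h, relative to DMSO.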
# [23] = IUF_NPC2-5_viability_120hr: Viability Assessment at 120 hours in the Leibniz Research Institute for Environmental Medicine (IUF) Neural Progenitor Cell Migration and Differentiation Assay (NPC2-5) (AID 2284312)
# Summary of the method: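 Human fetal neural progenitor spheres (0.3 mm) plated on poly-D-lysine/laminin in N2 differentiation medium, exposed 120 h with half-medium refresh at day 3. Viability by alamar blue resazurin fluorescence; 7 concentrations, DMSO max 0.1%.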
# [24] = CCTE_Mundy_HCI_iCellGluta_NOG_NeuriteLength: CCTE's Neurite Outgrowth Assay in iCellGluta cells for Neurite Length, Mundy Lab (AID 2284318; active = hit-call score of the fitted dose curve at least 0.9, where 1 is the maximum)
# Summary of the method: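 Automated high-content imaging of betaIII-tubulin (Alexa Fluor-488) and Hoechst-stained cells gave neurite length, normalized to the DMSO baseline.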
# [25] = IUF_NPC1_cytotoxicity_72hr: Cytotoxicity Assessment at 72 hours in the Leibniz Research Institute for Environmental Medicine (IUF) Neural Progenitor Cell Proliferation Assay (NPC1) (AID 2284332; active = hit-call score of the fitted dose curve at least 0.9, where 1 is the maximum;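 note: rising LDH signal means more cytotoxicity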)
# Summary of the method: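 Single human fetal cortex neural progenitor spheres (GW 16-19, 0.25-0.35 mm) in EGF/FGF proliferation medium were exposed to compound for 72 h at 37C without renewal. Medium LDH release was read as resorufin fluorescence and fitted as gain-of-signal.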
# [26] = CCTE_Mundy_HCI_iCellGluta_NOG_NeuronCount: CCTE's Neurite Outgrowth Assay in iCellGluta cells for Neuron Count, Mundy Lab (AID 2284340; active = hit-call score of the fitted dose curve at least 0.9, where 1 is the maximum;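 note: cells fixed about 48 h after compound addition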)
# Summary of the method: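 Neuron count read by automated high-content imaging of Hoechst 33342 and betaIII-tubulin/Alexa Fluor-488 labelling in human iPSC glutamatergic neurons. Activity fitted relative to DMSO.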
# [27] = CCTE_Mundy_HCI_iCellGluta_NOG_NeuriteCount: CCTE's Neurite Outgrowth Assay in iCellGluta cells for Neurite Count, Mundy Lab (AID 2284342; active = hit-call score of the fitted dose curve at least 0.9, where 1 is the maximum;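 note: chemical exposure about 48 hours starting 2 hours after plating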)
smiles,measurement,setting,value
CCOP(=O)(Oc1cnc(C(C)(C)C)nc1)OC(C)C (configuration not stated),outcome,[1],inactive
same,outcome,[2],inactive
same,outcome,[3],inactive
same,outcome,[4],inactive
same,outcome,[5],inactive
same,outcome,[6],inactive
same,outcome,[7],inactive
same,outcome,[8],inactive
same,outcome,[9],inactive
same,outcome,[10],inactive
same,outcome,[11],inactive
same,outcome,[12],inactive
same,outcome,[13],inactive
same,outcome,[14],inactive
same,outcome,[15],inactive
same,outcome,[16],inactive
same,outcome,[17],inactive
same,outcome,[18],inactive
same,outcome,[19],inactive
same,outcome,[20],inactive
same,outcome,[21],inactive
same,outcome,[22],inactive
same,outcome,[23],inactive
same,AC50,[24],28.8 µM (active)
same,outcome,[25],inactive
same,outcome,[26],inactive
same,outcome,[27],inactive
